# Unmarked numbers belong to inactive results. Inconclusive results are not listed. Where a call stands in place of a potency, no number is given. Activity calls are given as the source filed them. Calls come from the whole dose curve; as a rule, active = well fitted curve in the direction sought with a large enough effect; inconclusive = small, poorly fitted or top-dose-only effect, or another doubt; inactive = no such curve, though single readings can be large; an effect the other way counts as inactive or inconclusive.
# Legend:
# [1] = molecular target: Phospholipid hydroperoxide glutathione peroxidase GPX4 (Homo sapiens) (UniProt P36969); experiment: Primary qHTS Assay for Inhibitors of Recombinant Selenoprotein Glutathione Peroxidase 4 (GPX4) (AID 1845192); details: recombinant GPX4, GR-coupled NADPH fluorescence, 15 min; series mostly up to 50 µM; note: nearly all actives have a fitted effect of over 65% in size
# Chain of Phospholipid hydroperoxide glutathione peroxidase GPX4 (Homo sapiens) (P36969 whole entry, looked up): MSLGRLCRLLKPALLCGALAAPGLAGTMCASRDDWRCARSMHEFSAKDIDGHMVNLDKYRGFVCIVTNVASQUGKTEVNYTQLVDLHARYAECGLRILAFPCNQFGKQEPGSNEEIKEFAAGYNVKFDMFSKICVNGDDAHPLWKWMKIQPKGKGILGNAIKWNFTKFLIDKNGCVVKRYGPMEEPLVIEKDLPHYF
# Procedure, shortened: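 GR-coupled assay: recombinant GPX4 preincubated 30 min with compound at room temperature; final 200 nM GPX4, 1 mM GSH, 0.5 mM cumene hydroperoxide, 0.5 mM NADPH, 100 nM GR, 0.01% BSA, pH 7.5 Tris. NADPH fluorescence (340/450 nm) read at 0 and 15 min.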
# [2] = molecular target: Luciferin 4-monooxygenase (Photinus pyralis) (UniProt P08659); experiment: Primary firefly luciferase (FLuc) qHTS assay for identification of artifact compounds. (AID 1845220); details: purified firefly luciferase, luminescence, 5 min; series mostly up to 54.1 µM; note: nearly all actives have a fitted effect of over 60% in size; note: potency is the fitted concentration of half-maximal effect
# Procedure, shortened: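 D-luciferin and ATP (10 uM each, final) in Tris acetate buffer pH 7.6 were incubated with compounds for 15 min at room temperature. The reaction was started with 10 nM Photinus pyralis luciferase and luminescence read after 5 min. Percent inhibition was fitted to a 4-parameter Hill equation.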
# [3] = test system: Nanoluciferase (engineered Oplophorus gracilirostris luciferase); experiment: Primary Nanoluciferase (NLuc) qHTS assay for identification of artifact compounds. (AID 1845222); details: NLuc-conditioned medium, Nano-Glo luminescence, 5 min; series mostly up to 54.1 µM
# Procedure, shortened: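 Diluted conditioned medium from NLuc-expressing S16 cells treated with compounds for 15 min at room temperature, then Nano-Glo substrate added; luminescence read after 5 min. Percent inhibition versus no-enzyme and DMSO controls fitted to 4-parameter Hill equation.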
# [4] = Primary fluorescence-based thiol-reactive (MSTI) qHTS assay for identification of artifact compounds. (AID 1845221); details: MSTI thiol-reactivity probe, 1 h; series mostly up to 53.8 µM;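 note: thiol-reactive compounds lower the probe fluorescence signal; nearly all actives have a fitted effect of over 65% in size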
# Procedure, shortened: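 MSTI probe at 4 uM final in 2% DMSO/PBS pH 7.4; compounds, 1 h at room temperature in dark. Fluorescence Ex/Em 525/598 nm, normalised to Acetyl-MSTI and MSTI, fitted to 4-parameter Hill.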
structure (smiles),measurement,setting,value
Cn1c(=O)cc(N2CCCC(N)C2)n(Cc2ccccc2C#N)c1=O (stereo not drawn),Potency,[1],inactive
same,Potency,[2],inactive
same,Potency,[3],inactive
CC1C(=O)CC2C3C(O)CC(C(=O)O)C12CC3(C)C (stereo not drawn),Potency,[1],inactive
same,Potency,[2],inactive
same,Potency,[3],inactive
COc1cc2c(cc1OC)CN(C(=O)[C@@H](NCc1ccncc1)C(C)(C)C)CC2,Potency,[1],inactive
same,Potency,[2],inactive
same,Potency,[3],inactive
CC(C)C(C#N)O[C@@H]1O[C@H](CO[C@@H]2OC[C@](O)(CO)[C@H]2O)[C@@H](O)[C@H](O)[C@H]1O (stereo partly drawn),Potency,[1],inactive
same,Potency,[2],inactive
same,Potency,[4],inactive
same,Potency,[3],inactive
O=C(O)c1cnn(-c2nc3cc(OC(F)(F)F)c(Cl)cc3[nH]2)c1,Potency,[2],3.01 µM (active)
same,Potency,[4],inactive
CC1=C2C(=O)C=C(CO)[C@@H]2[C@H]2OC(=O)[C@H](C)[C@@H]2[C@@H](O)C1,Potency,[1],inactive
same,Potency,[2],inactive
same,Potency,[3],inactive
CC(C)CC(=O)OC[C@H]1O[C@@](COC(=O)CC(C)C)(O[C@H]2O[C@H](CO)[C@@H](O)[C@H](O)[C@H]2O)[C@@H](OC(=O)CC(C)C)[C@@H]1OC(=O)CC(C)C,Potency,[1],inactive
same,Potency,[2],inactive
same,Potency,[3],inactive
COC1C=C([C@@H]2CC=C3[C@@]4(C)C(CC[C@]32C)[C@@]2(C)C=CC(=O)C(C)(C)C2C[C@H]4OC(C)=O)C(=O)O1 (stereo partly drawn),Potency,[1],inactive
same,Potency,[2],inactive
same,Potency,[4],inactive
same,Potency,[3],inactive
CO[C@@H]1CC[C@H](OC[C@]2(COC(=O)c3ccc(C)[nH]3)[C@H](OC(C)=O)CC[C@@]3(C)[C@@H]4CC=C(C)[C@@H](C5=C(O)C(=O)OC5O)[C@]4(C)CC[C@@H]32)O[C@H]1C (stereo partly drawn),Potency,[1],inactive
same,Potency,[2],inactive
same,Potency,[3],inactive
CCOC(=O)[C@H](CCc1ccccc1)N[C@@H](C)C(=O)N1C2CCCCC2C[C@H]1C(=O)O (stereo partly drawn),Potency,[1],inactive
same,Potency,[4],inactive
same,Potency,[3],inactive
CC(=O)c1cnc2ccc(-c3cc(Cl)c(O)c(Cl)c3)nc2c1NC1CCC(CN(C)C)CC1 (stereo not drawn),"activity change, negative = inhibition",[1],17.1% [at 9.73 µM]
same,"activity change, negative = inhibition",[2],2.41% [at 11.6 µM]
same,"activity, negative = inhibition",[3],0% [at 11.6 µM]
C[C@@H]1C[C@H]2[C@@H]3CCC4=CC(=O)C=C[C@]4(C)[C@@]3(F)[C@@H](O)C[C@]2(C)[C@@]1(O)C(=O)COP(=O)(O)O,Potency,[1],inactive
same,Potency,[2],inactive
same,Potency,[4],inactive
same,Potency,[3],inactive

# Source: PubChem BioAssay (NCATS)
